# Assay results taken from article PMC5540273 (PLoS ONE, 2017).
# Like-named read-outs stand apart in the source and are kept apart here.
# Key:
# GRK1 = details: concentration: 1 μM, replicates: in singlicate; n = 1
# GRK2 = test system: T1, GRK2; details: concentration: 1 μM, replicates: in singlicate; n = 1
# T1 construct: gene ADRBK1
# GRK3 = test system: T2, GRK3; details: concentration: 1 μM, replicates: in singlicate; n = 1
# T2 construct: gene ADRBK2
# GRK4 = details: concentration: 1 μM, replicates: in singlicate; n = 1
# GRK7 = details: concentration: 1 μM, replicates: in singlicate; n = 1
# GSK3A = details: concentration: 1 μM, replicates: in singlicate; n = 1
# GSK3B = details: n = 1
# HASPIN = test system: T3, HASPIN; details: concentration: 1 μM, replicates: in singlicate; n = 1
# T3 construct: gene GSG2
# HCK = details: concentration: 1 μM, replicates: in singlicate; n = 1
# HIPK1 = details: concentration: 1 μM, replicates: in singlicate; n = 1
# [1] = concentration: 1 μM, replicates: in singlicate
# 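Note: KINOMEscan kinase panel screen.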
SMILES,%Inh (GRK1),%Inh (GRK2),%Inh (GRK3),%Inh (GRK4),%Inh (GRK7),%Inh (GSK3A),%Inh (GSK3B; 1 µM),%Inh (HASPIN),%Inh (HCK),%Inh (HIPK1),%Inh (GSK3B; [1])
CSc1ccc(NC2=C(c3ccccc3Cl)C(=O)NC2=O)cc1 [SB-342411],0%,0%,0%,3%,0%,81%,29%,0%,0%,8%,
COc1ccc(NC(=O)c2ccc(-c3cc(-c4nnc(C)o4)ccc3C)cc2)cc1 [GW595885],0%,0%,99.2%,22%,0%,32%,,21%,0%,0%,0%
C[C@H]1CC[C@@H](C(=O)Nc2ccccc2)CN1c1cc(-c2ccc3c(N)n[nH]c3c2)nc(N)n1 [GSK2283293],0%,0%,31%,25%,0%,0%,,0%,3%,22%,0%
CN1CCC(n2cnc(-c3ccc(F)cc3)c2-c2ccnc(NC3CCNCC3)n2)CC1 [SB-229482],11%,33%,1%,26%,29%,0%,,16%,3%,32%,17%
Cl.Cl.c1ccc(-c2cc3ccncc3cc2OC2CCNCC2)cc1 [GSK1122999],0%,0%,0%,9%,10%,21%,,89%,0%,5%,18%
Cc1cc(N2CCC(NS(=O)(=O)c3ccc(F)cc3)CC2)nc(Nc2cccc(C#N)c2)n1.O=C(O)C(F)(F)F [GSK1653537],0%,0%,16%,22%,0%,0%,,0%,0%,0%,0%
CCCc1ccc(S(=O)(=O)NC2CCN(c3ccnc(Nc4ccc(OC)cc4)n3)C2)cc1 (stereo not shown) [GSK1379737],0%,0%,67%,0%,0%,7%,,14%,0%,0%,8%
CCn1c(-c2ccncc2)nc2cnccc21 [SB-735216],11%,4%,63%,45%,24%,9%,,57%,7%,10%,30%
Cn1cc(-c2ccc3c(c2)CCN3C(=O)Cc2cccc(C(F)(F)F)c2)c2c(N)ncnc21 [GSK2606414],5%,4%,0%,100%,0%,0%,,0%,0%,0%,0%
CCc1nc(-c2cccc(N(C)S(=O)(=O)c3ccccc3)c2)c(-c2ccnc(Nc3ccc(N4CCN(C(C)=O)CC4)nc3)n2)s1 [GSK1645895],0%,0%,0%,0%,0%,11%,,0%,0%,1%,20%
O=C(c1ccc(-c2cc(-c3c[nH]nc3-c3ccccn3)ccn2)cc1)N1CCCC1 [GW792479],21%,0%,0%,0%,0%,14%,,2%,12%,42%,0%
Cn1ccc2ncnc(Nc3ccc(Oc4cccc(Cl)c4)c(Cl)c3)c21,25%,51%,0%,7%,20%,22%,,21%,25%,32%,23%
NC(=O)c1sc(-n2cnc3ccccc32)cc1OCc1ccccc1F [GSK1024306],0%,0%,21%,7%,0%,7%,,49%,0%,0%,0%
CNc1nccc(-c2c(-c3ccc(F)cc3)ncn2C2CCN(C)CC2)n1 [SB-222903],0%,90%,0%,0%,0%,3%,,6%,26%,10%,0%
Nc1nccc2scc(-c3ccc4c(c3)CCN4C(=O)Cc3cc(F)ccc3F)c12 [GSK2587663],0%,0%,40%,0%,0%,17%,,0%,0%,0%,1%
Cn1ccc2ncnc(Oc3ccc(NC(=O)Nc4cccnc4)c(Cl)c3)c21,13%,0%,0%,1%,14%,0%,,0%,8%,13%,3%
